Mac1 fbg inh = blocks human CD11b/CD18 adhesion to fibrinogen | K562 CD11b/CD18 adhesion to fibrinogen, ATPlite luminescence; Mn2+ added to activate the integrin | inhibition, % at 10 µM | 0.54% of 93,000 active | AID 1497;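 active means primary inhibition of 50% or more at 10 µM, then 40% or more on retest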
CYP2C9 act = CYP2C9 (human) activation; P11712; recombinant CYP2C9, luciferin-H conversion, luminescence; hits give high values; factor 1 = untreated enzyme, 0 = blocked; activation factor at 5 µM; 1.4% of 96,000 active; AID 1024;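 active means activation factor of 2 or more for CYP2C9 at a 5 µM dose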
Target sequence (P11712 whole entry, looked up): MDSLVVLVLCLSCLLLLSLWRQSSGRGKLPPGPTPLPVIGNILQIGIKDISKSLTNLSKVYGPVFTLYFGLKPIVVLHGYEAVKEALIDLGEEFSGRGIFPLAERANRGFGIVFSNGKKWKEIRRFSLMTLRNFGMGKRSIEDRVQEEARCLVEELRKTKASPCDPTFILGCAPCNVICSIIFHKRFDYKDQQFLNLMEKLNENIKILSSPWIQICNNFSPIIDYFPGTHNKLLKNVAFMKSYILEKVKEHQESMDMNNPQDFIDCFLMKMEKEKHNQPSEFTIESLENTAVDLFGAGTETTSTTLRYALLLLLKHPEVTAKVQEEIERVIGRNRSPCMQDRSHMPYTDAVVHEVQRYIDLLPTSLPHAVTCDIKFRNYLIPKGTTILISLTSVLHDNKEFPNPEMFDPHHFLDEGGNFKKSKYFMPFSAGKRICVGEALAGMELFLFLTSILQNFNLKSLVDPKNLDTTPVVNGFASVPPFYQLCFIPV
CYP2C19 inhib = inhibitors of human CYP2C19; inhibition, % at 5 µM; P33261; 21% of 96,000 active; CYP2C19 Supersomes, luciferin-H EGE luminescence, 30 min;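 active means CYP2C19 inhibition above a set limit at 5 µM in the primary screen, cut at about 50% in these data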
Mac1 fbg enh = increases human CD11b/CD18 adhesion to fibrinogen | P05107+P11215 | K562 CD11b/CD18 adhesion to fibrinogen, ATPlite luminescence | activation, % at 10 µM | 0.07% of 93,000 active | AID 1499;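 active means 10 µM primary screen giving 50% or more activity, confirmed by 40% or more on retest at that dose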
CYP2C19 activ = increases human CYP2C19 enzyme activity; recombinant CYP2C19, luciferin-H EGE luminescence; hits give high values; 0 = fully inhibited enzyme, 1 = untreated enzyme; activation factor at 5 µM; 96,000 tested, under 10 active;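 active means activation factor of at least 2 at 5 µM in the primary screen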
CYP2C9 inhib = inhibitors of human CYP2C9 | 20% of 96,000 active | inhibition, % at 5 µM | P11712 | CYP2C9 Supersomes, luciferin-H conversion, luminescence;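 active means blocking of liver enzyme CYP2C9 beyond about 50% at 5 µM, limit read from the data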
A number is an active result; 0 = inactive; - = no result shown. Rows were chosen to be rich in hits. Some 28% of all compounds tested hit in one or more screens of this group.

SMILES	Mac1 fbg inh	CYP2C9 act	CYP2C19 inhib	Mac1 fbg enh	CYP2C19 activ	CYP2C9 inhib
O=C(COc1ccccc1)N/N=C/c1ccc([N+](=O)[O-])o1	0	-	-	0	-	-
O=C(O)c1ccc(Br)c(S(=O)(=O)N2CCCC2)c1	0	0	0	0	0	0
O=C(NCc1cccnc1)NC1(C(F)(F)F)Oc2ccccc2O1	0	0	90.4	0	0	0
CCOC(=O)c1cnn(-c2nc(-c3cccc(F)c3)cs2)c1C(F)(F)F	-	0	0	-	0	72.1
COc1ccc(N2CCN(C(=O)CN(Cc3ccc(Cl)cc3)S(C)(=O)=O)CC2)cc1	0	0	0	0	0	0
Cc1ccc(Cl)cc1Nc1nc(-c2sc(NC(=O)c3ccccc3)nc2C)cs1	-	0	52	-	0	77
COc1ccc(NC(=O)c2ccco2)cc1NC(=O)c1cccnc1	0	0	0	0	0	0
Cn1nnnc1SCC(=O)N1CCN(c2ccc(Cl)cc2)CC1	0	0	0	0	0	0
CCN1CCc2c(C#N)c(N3CCCCC3)nc(NCc3ccccc3)c2C1	0	0	0	0	0	70
O=S(=O)(NCCc1cn2ccccc2n1)c1ccc2c(c1)OCCO2	0	0	70	0	0	0
O=C(O)CCc1ccc(-c2ccccc2)n1NC(=O)c1sc2ccccc2c1Cl	0	0	0	0	0	0
COc1ccc(/C=N/c2oc(-c3ccccc3)cc2C#N)cc1	0	0	0	0	0	0
COC(=O)NCc1ccc(Cl)c(Cl)c1	0	0	64.3	0	0	0
COc1ccc(OC)c(S(=O)(=O)NCc2csc(-c3ccccc3)n2)c1	0	0	62	0	0	0
COC(=O)C1CCN(C(=O)c2cc3ccccc3oc2=O)CC1	0	2.2	56.4	0	0	0
O=c1c2ccccc2nc(-c2ccoc2)n1CCc1ccccc1	0	0	58.0	0	0	55.9
O=c1cc(-c2ccccc2)[nH]c2[nH]n(-c3ccccc3)c(=O)c12	0	0	0	0	0	56
CCOC(=O)c1c(NC(=O)c2ccn(CC)n2)sc2c1CCCC2	0	0	55	0	0	68
O=S(=O)(c1ccc(Nc2ccc3c(c2)OCO3)nc1)N1CCOCC1	0	0	0	0	0	78
COc1ccc(Cc2nnc(NC(=O)c3cccs3)s2)cc1	0	0	0	0	0	69
CCOC(=O)CCC(=O)N1CCOCCOCCN(C(=O)CCC(=O)OCC)CCOCCOCC1	0	0	0	0	0	0
CCOC(=O)N1CCN(C(=O)C2CCN(S(=O)(=O)c3cc(Cl)ccc3Cl)CC2)CC1	0	2.4	51	0	0	0
c1ccn(-c2ncnc3sc4c(c23)CCCC4)c1	0	0	96	0	0	0
Cc1nn(-c2ccccc2)c(C)c1/C=N/N1CCN(c2ccccc2)CC1	0	0	0	0	0	0
O=C(Nc1ccccc1)/C(=C/c1cccnc1)NC(=O)c1ccco1	0	-	-	0	-	-
SMILES	Mac1 fbg inh	CYP2C9 act	CYP2C19 inhib	Mac1 fbg enh	CYP2C19 activ	CYP2C9 inhib
CCCOC1(NC(=O)c2ccccc2)C(C)=CC(=O)C=C1C	-	0	0	-	0	0
C=CCNc1nc(-c2ccc(O)c(C(N)=O)c2)cs1	0	0	75	0	0	0
COC(=O)CSc1nc2nc(C)c(Br)cc2[nH]1	0	0	0	0	0	0
CCn1c(SCc2ccc(Cl)cc2Cl)nc2nc3c(cc2c1=O)CCCC3	-	0	0	-	0	0
CCOc1ccc(N(CC(=O)Nc2ccc(OC)cc2)S(C)(=O)=O)cc1	0	0	0	0	0	0
Cc1ccc(NC(=O)C2CC(=O)N(c3ccc4c5c(cccc35)CC4)C2)cc1 (stereo not drawn)	-	0	0	-	0	55.9
CCOc1cccc(C(=O)Nc2ccc3oc(Cc4ccc(Cl)cc4)nc3c2)c1	0	0	0	0	0	58
Cc1ccc(-n2ncc3c(NCCCN4CCOCC4)ncnc32)c(C)c1	0	0	0	0	0	0
Cc1cc(F)ccc1NCc1ccncc1	0	0	82.4	0	0	61.5
Cc1cccc2cc(C(c3nnnn3Cc3ccc4c(c3)OCO4)N3CCCC3)c(=O)[nH]c12 (stereo not drawn)	0	0	0	0	0	50.4
CC(C)(C)n1nnnc1CN(Cc1ccco1)Cc1cc2cc3c(cc2[nH]c1=O)OCO3	0	0	0	0	0	0
Cc1cc(OC(=O)c2ccco2)c2c(C)cc(=O)oc2c1	0	0	0	0	0	0
CCN1C(=O)c2cccc3c(NC(=O)c4ccc(S(=O)(=O)N(C)C)cc4)ccc1c23	0	0	0	0	0	0
O=C(NCc1ccco1)c1sc(=S)n2c1[nH]c(=O)c1ccccc12	96	0	0	0	0	99
COc1ccc(OC)c(-c2cc(C(=O)Nc3c(C)nn(Cc4ccc(Cl)cc4)c3C)no2)c1	0	0	0	0	0	0
CCC(SCC(=O)OC)C(=O)Nc1nnc(C(C)C)s1 (stereo not drawn)	0	0	0	0	0	0
Cc1nn(C(C)C(=O)N2CCc3ccccc32)c(C)c1[N+](=O)[O-] (stereo not drawn)	0	0	55	0	0	68
O=C(Nc1ccc(-c2nc3ccccc3o2)cc1)c1ccc(N2C(=O)C3C4C=CC(C4)C3C2=O)cc1 (stereo not drawn)	0	0	0	0	0	0
COc1ccc(CNCCC(c2ccccc2)c2ccc3c(c2)OCO3)cc1 (stereo not drawn)	-	0	79	-	0	0
COc1ccc2c(c1)C(=O)c1ccccc1CO2	0	0	0	0	0	0
Cc1cc(C)n(-c2ccc(C(=O)OCC(=O)c3ccc(Br)s3)cc2)n1	0	0	77	0	0	90
O=C(NCc1cccnc1)c1ccc(COc2ccc3c(c2)CCC3)o1	-	0	99	-	0	67
CCOC(=O)c1c(NC(=O)c2ccco2)sc2c1CCCC2	0	0	0	0	0	56
COc1ccc(CCN(Cc2cccs2)S(=O)(=O)c2ccc(-n3cnnn3)c(OC)c2)cc1OC	0	0	50.1	0	0	55.1
COc1ccc(OC)c(NC(=O)CN(c2ccc(OC)c(Cl)c2)S(C)(=O)=O)c1	0	0	0	0	0	63
O=C(c1c(O)c2ccccc2oc1=O)C1CCCCC1	0	0	0	0	0	64.9
COc1ccc(C(=O)Nc2nnc(C(F)(F)F)s2)cc1	0	0	0	0	0	75.0
Cc1cccc(OCC(=O)Nc2ccccc2N2CCCCC2)c1	0	0	85.4	0	0	65.4
